MCL1 BIM primary – disrupts human MCL1 binding to BIM-BH3 peptide. Q07820. GST-MCL1 / FITC-Bim-BH3 fluorescence polarization. inhibition, % at 10.9 µM. actives 0.68% (n = 320,000);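 active = inhibition above the mean inhibition of all tested compounds plus 3 SD, set per campaign, cut at about 40% in these data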;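 also: 0% = DMSO wells and 100% = unlabeled Bim-BH3 peptide control; higher means more loss of mP so more displacement of Bim peptide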
Target sequence (Q07820 whole entry, looked up): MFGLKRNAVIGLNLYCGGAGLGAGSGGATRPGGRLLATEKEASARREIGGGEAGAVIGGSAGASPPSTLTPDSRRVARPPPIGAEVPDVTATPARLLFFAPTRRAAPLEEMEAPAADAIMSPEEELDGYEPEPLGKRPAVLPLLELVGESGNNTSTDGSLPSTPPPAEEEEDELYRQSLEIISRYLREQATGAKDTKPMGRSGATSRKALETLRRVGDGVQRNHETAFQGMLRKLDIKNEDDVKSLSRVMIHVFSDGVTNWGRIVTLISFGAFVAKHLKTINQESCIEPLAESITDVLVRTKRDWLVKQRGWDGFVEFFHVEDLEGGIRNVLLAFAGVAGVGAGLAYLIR
BCLXL inh – inhibitors of human Bcl-xL | Q07817 | inhibition, % at 10.9 µM | GST-Bcl-xL / FITC-Bim BH3 peptide fluorescence polarization | AID 2129 | actives 0.7% (n = 320,000);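 active = inhibition above the mean of all tested compounds plus 3 SD, cutoff set per campaign, cut at about 30% in these data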;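 also: 0% = DMSO wells and 100% = unlabeled Bim-BH3 peptide competitor; inhibitors lower millipolarization by displacing the labeled peptide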
Target sequence (Q07817 whole entry, looked up): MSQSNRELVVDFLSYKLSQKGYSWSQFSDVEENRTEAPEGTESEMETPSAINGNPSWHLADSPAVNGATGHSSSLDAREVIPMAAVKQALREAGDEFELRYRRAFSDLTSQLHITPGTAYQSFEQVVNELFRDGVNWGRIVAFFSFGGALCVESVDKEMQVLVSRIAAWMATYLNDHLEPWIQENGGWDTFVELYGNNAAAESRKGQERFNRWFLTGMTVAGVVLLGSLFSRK
Mcl1 Bid PPI – Mcl-1/Bid interaction inhibition | Q07820 | TR-FRET Mcl-1/Bid-Dy647 peptide binding, 1536-well | inhibition, % at 21.7 µM | actives 0.97% (n = 220,000);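 active = compounds that cut the binding signal by more than half at the single screening dose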;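 also: His-tagged Mcl-1 with europium anti-His antibody binding Bid BH3 peptide; 0% = Mcl-1 plus peptide wells and 100% = peptide-only wells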
Mcl1 Noxa PPI – disrupts binding of human Mcl-1 to Noxa peptide; actives 1.5% (n = 220,000); TR-FRET Mcl-1/Noxa peptide binding, 2 h; inhibition, % at 21.7 µM; AID 1022;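 active = compounds that cut the protein-peptide binding signal by more than 50% relative to plate controls in a single-dose test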;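 also: His-tagged Mcl-1 with rhodamine Noxa BH3 peptide and terbium anti-His antibody; 0% = Mcl-1 plus Noxa peptide wells and 100% = peptide-only wells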
GLD-1 TGE inh – GLD-1-TGE RNA interaction inhibition (C. elegans). Q17339. purified GLD-1 + fluorescein TGE RNA, fluorescence polarization. inhibition, % at 5.96 µM. actives 0.44% (n = 320,000). AID 2280;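 active = percent inhibition above a per-plate cutoff, the plate mean of test compounds plus 3 SD, cut at about 30% in these data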;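 also: 0% = DMSO wells with GLD-1 and probe and 100% = wells lacking GLD-1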
Mcl-1 Bim block – inhibitors of Bim-Mcl-1 interaction, human | Q07820 | Bead-based flow cytometry, Bim peptide-Mcl-1 binding | inhibition, % at 10 µM | actives 0.1% (n = 190,000) | AID 1009; in the data active = inhibition above about 40%;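 also: 0% = no compound tracer wells and 100% = peptide blocker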
Bcl-xL conf – Bcl-xL (human) inhibition, MCL1 counter-screen confirmation; shares compounds with MCL1 BIM primary; GST-Bcl-xL / FITC-Bim BH3 peptide FP binding; inhibition, % at 10.9 µM; actives 54% (n = 1,700); AID 2166;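 active = inhibition above a cutoff equal to the mean inhibition of all tested compounds plus 3 SD, cut at about 30% in these data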;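 also: 0% = DMSO wells and 100% = unlabeled Bim BH3 control peptide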
MCL1 inh confirm – confirmation of human MCL1 and BIM-BH3 interaction inhibitors. shares compounds with MCL1 BIM primary. inhibition, % at 10.9 µM. actives 61% (n = 1,700). AID 2168. GST-MCL1 / FITC-Bim-BH3 fluorescence polarization;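 active = inhibition above the average of all tested compounds plus 3 SD, cut at about 40% in these data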;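 also: 0% = DMSO wells and 100% = unlabeled Bim-BH3 control peptide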
* marks the source's active call; other numbers are inactive results; . = no result given; + = active, no number. A selection: hits, their analogues and other compounds. The true share with any hit is near 2.3%.

SMILES	MCL1 BIM primary	BCLXL inh	Mcl1 Bid PPI	Mcl1 Noxa PPI	GLD-1 TGE inh	Mcl-1 Bim block	Bcl-xL conf	MCL1 inh confirm
c1ccc2oc(-c3csc(N4CCOCC4)n3)cc2c1	0.8	0.7	-22.8	10.0	-3.4	-1.0	.	.
CCN(C[C@H]1N[C@@](CC)(C(=O)OC)[C@H]2C(=O)N(C)C(=O)[C@@H]12)C(=O)Nc1ccc(C)cc1	.	.	.	.	-2.0	.	.	.
CCOCCCN(C(=O)CCC(=O)Nc1cc(C)on1)C(C(=O)NC(C)(C)C)c1ccccc1Cl (centres undefined)	-7.6	-6.2	.	.	-8.9	.	.	.
CCCCNC(=O)c1ccc2nc(-c3ccco3)c(-c3ccco3)nc2c1	59.5*	40.6*	-5.1	93.1*	7.9	3.0	25.4	34.7
CNS(=O)(=O)c1cccc(C(=O)NCC(c2cccs2)N2CCOCC2)c1 (centres undefined)	2.0	2.7	.	.	3.6	.	.	.
O=C(CS(=O)CC(=O)NC12CC3CC(CC(C3)C1)C2)Nc1ccc(F)cc1 (centres undefined)	9.0	4.7	.	.	1.0	.	.	.
O=c1c2cc(N3CCOCC3)ccc2[nH]c(=S)n1Cc1cccc(Cl)c1	29.1	6.6	-22.9	24.6	3.0	-3.0	.	.
COC1CCN(C(=O)CC2C(=O)NCCN2CC(C)(C)C)CC1 (centres undefined)	50.2*	44.6*	-169.5	1.6	28.2	0.0	9.9	19.3
Cc1nc2cc(NC(=O)N3CCN(c4ccccn4)CC3)ccc2o1	2.0	-1.7	0.9	-7.7	9.4	3.0	.	.
CCN1CCN(Cc2c(O)ccc3c2O/C(=C\c2ccccc2)C3=O)CC1	54.9*	54.4*	-30.9	6.9	17.7	1.0	59.0*	61.9*
O=c1[nH]c2c(s1)C=Nc1ccccc1N2	+	178.2*	-10.2	24.7	143.8*	0.0	118.4*	151.5*
O=S(=O)(NCc1ccco1)c1cccc2cccnc12	153.6*	11.9	-13.3	13.2	4.2	10.0	19.7	29.3
CCSc1ccc(-c2nn(-c3ccccc3)cc2/C=C(/C#N)C(=O)NC)cc1	-3.2	-0.1	-10.5	7.4	-1.0	-7.0	.	.
Cc1ccc2c(c1)Sc1c(ccc3ccccc13)N2	71.4*	67.0*	-18.6	39.6	-3.3	.	79.6*	104.3*
Cc1cc(/C=N/NC(=O)c2ccncc2)c(C)n1-c1ccccc1	-1.8	-3.3	-23.0	17.6	3.5	-4.0	.	.
COc1ccc(C2C=C(c3ccccc3)Nc3nc(CCCO)nn32)cc1 (centres undefined)	30.1	29.8	-20.6	5.1	14.7	-4.0	.	.
COc1cccc(C2C3CN(C)CC=C3C(C#N)=C(N)C2(C#N)C#N)c1OC (centres undefined)	134.5*	115.6*	-21.3	-10.2	77.6*	-2.0	76.9*	96.8*
CCCCn1c(SCC(=O)NCc2ccco2)nc2cc(S(N)(=O)=O)ccc21	41.0*	-7.6	-27.5	-8.2	-1.4	2.0	3.8	11.7
COC(=O)COc1ccc(C2Nc3c(Cl)ccc(C(=O)O)c3C3C=CCC32)cc1 (centres undefined)	53.3*	42.6*	-3.5	18.1	15.8	-6.0	34.3*	32.5
CNc1ccccc(C(=O)/C=C/c2ccccc2OC)c1=O	41.1*	23.8	-99.4	63.5*	5.2	3.0	29.1	61.9*
O=C(CC1C(=O)NCCN1Cc1c(F)cccc1Cl)NCCCN1CCCC1=O (centres undefined)	12.6	12.9	.	.	5.3	.	.	.
CC(=O)Oc1ccc2c(=O)c(Oc3ccccc3)coc2c1OC(C)=O	49.9*	15.0	-103.9	25.6	-1.9	0.0	20.2	39.5
CC(SCc1ccccc1)C(=O)Nc1ccccc1F (centres undefined)	3.5	5.2	.	.	1.0	.	.	.
COc1ccc(C2=CC3=C(Br)C(=O)C(C)(OC(=O)c4ccco4)C(=O)C3=CO2)cc1 (centres undefined)	54.2*	42.3*	-7.7	62.6*	20.2	.	34.8*	76.4*
O=C(O)CCCN1C(=O)C(=O)/C(=C(/O)c2ccccc2)C1/C=C/c1ccccc1 (centres undefined)	-9.3	-3.5	-25.1	10.6	-1.0	1.0	.	.
SMILES	MCL1 BIM primary	BCLXL inh	Mcl1 Bid PPI	Mcl1 Noxa PPI	GLD-1 TGE inh	Mcl-1 Bim block	Bcl-xL conf	MCL1 inh confirm
O=C(Cn1nnc(-c2ccccc2)n1)N/N=C/c1cccc([N+](=O)[O-])c1O	46.4*	4.0	-109.1	44.5	4.7	0.0	46.6*	86.8*
[O-][n+]1c2ccccc2[n+]([O-])c2cc(O)ccc21	46.1*	16.9	.	.	10.3	.	44.5*	77.3*
O=C(Nc1ccc(Cl)c(Cl)c1)c1ccc(Cl)c(Cl)c1	1.8	5.0	-23.8	9.0	2.0	.	.	.
C=CCN1C=C2C(=O)C(C)(OC(=O)CCC(=O)OC)C(=O)C(Br)=C2C=C1c1ccc(OC)cc1 (centres undefined)	74.1*	70.9*	-124.3	13.1	27.6	.	52.0*	56.1*
O=C(OCCN1C(=O)c2cccc3c(N4CCOCC4)ccc(c23)C1=O)c1ccc(Cl)cc1Cl	63.0*	39.4*	-25.6	-151.2	73.0*	10.0	-3.1	-2.2
Cc1ccc(C(=O)O)cc1N1C(=O)c2cccc3c([N+](=O)[O-])ccc(c23)C1=O	101.7*	81.7*	.	.	50.4*	.	47.4*	75.6*
CN1CCc2cc3c(c4c2[C@H]1[C@H](O)c1ccccc1-4)OCO3	124.1*	110.8*	-4.6	35.0	47.9*	3.0	61.1*	80.3*
Cc1ccc(CNc2ccc3c(c2)OCO3)c(C)c1	143.5*	127.1*	-61.2	38.4	0.3	3.0	72.2*	89.9*
Cn1c(SCC(=O)Nc2ccc(F)cc2)nnc1C1CC1	176.3*	1.9	.	.	-2.8	.	-20.4	-35.7
COc1ccccc1OCC(=O)Nc1ccc(S(=O)(=O)N(C)c2ccccc2)cc1	7.7	3.4	.	.	5.2	.	.	.
CC(=O)c1cc(-c2ccccc2)n(CC(=O)N2CCN(C3CCCC3)CC2)c1C	54.7*	44.7*	-32.4	-15.1	14.9	-3.0	18.7	23.5
Cc1ccc(NC(=S)NNc2ccc([N+](=O)[O-])cc2S(=O)(=O)Nc2ccccc2C(=O)O)cc1C	39.9*	18.8	45.1	87.3*	-0.9	-4.0	22.3	39.4
[O-][n+]1ccccc1/C=C/c1ccccc1	7.3	2.8	.	.	1.4	.	.	.
CCN(c1ccccc1)S(=O)(=O)c1ccc(F)cc1	-0.2	3.0	13.9	14.4	4.8	-2.0	.	.
